Compounds without any hit were thinned out: in the full panel of roughly 79,000, 15% have a hit. A number with no mark means an inactive call. Activity calls are given as the source filed them. Rule as the data show it: active = growth inhibition above about 70%; inactive = the rest.
Assay: NCI Yeast Anticancer Drug Screen. Data for the wt2 strain (AID 169);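 also: 0% = growth of vehicle-treated yeast cultures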
Settings: S. cerevisiae wt2 strain growth inhibition, stronger effect = higher value
Procedure: Growth inhibition of yeast strains with defined genetic alterations is measured as a screen for potential anti-cancer activity. Selected strains with alterations in DNA damage repair or cell cycle control were exposed to compounds and growth inhibition was measured relative to vehicle treated controls. The strain used in this assay is wt2

Q: What does the source list for `[N-]=N[N+]#I1OC(C(F)(F)F)(C(F)(F)F)c2ccccc21`?
A: growth inhibition (at 1.2 µM): 18%; growth inhibition (at 3.7 µM): 76% (active); growth inhibition (at 11.0 µM): 98% (active); growth inhibition (at 33.0 µM): 99% (active); growth inhibition (at 100.0 µM): 99% (active)

Q: For `CCN(CC)C(=S)N/N=C(/C)c1cccc(/C(C)=N\NC(=S)N(CC)CC)n1`, which growth inhibition (at 1.2 µM) is on record?
A: 12%

Q: And the growth inhibition (at 3.7 µM)?
A: 4%

Q: And the growth inhibition (at 11.0 µM)?
A: 10%

Q: And the growth inhibition (at 33.0 µM)?
A: 64%

Q: What about the growth inhibition (at 100.0 µM) of the same molecule?
A: 89% (active)

Q: Which results are given for `CC(=O)N/N=C/C(C)(C)C(C)(C)/C=N/NC(C)=O`?
A: growth inhibition (at 1.2 µM): -1%; growth inhibition (at 3.7 µM): -2%; growth inhibition (at 11.0 µM): 7%; growth inhibition (at 33.0 µM): 39%; growth inhibition (at 100.0 µM): 88% (active)

Q: With `Cc1ccc(Cl)c2[nH]c(-c3ccccc3)cc(=O)c12` as the molecule, how does the growth inhibition (at 1.2 µM) read?
A: -2%

Q: What about the growth inhibition (at 3.7 µM) of the same molecule?
A: -1%

Q: And the growth inhibition (at 11.0 µM)?
A: -1%

Q: What about the growth inhibition (at 33.0 µM) of the same molecule?
A: -1%

Q: What about the growth inhibition (at 100.0 µM) of the same molecule?
A: -1%

Q: With `Nc1ccccc1CC(O)C(=O)O` (stereo not given) as the molecule, how does the growth inhibition (at 1.2 µM) read?
A: 2%

Q: What about the growth inhibition (at 3.7 µM) of the same molecule?
A: 6%

Q: And the growth inhibition (at 11.0 µM)?
A: 21%

Q: What about the growth inhibition (at 33.0 µM) of the same molecule?
A: 90% (active)

Q: And the growth inhibition (at 100.0 µM)?
A: 95% (active)

Q: Which results are given for `Oc1cccc2c(Cl)ccnc12`?
A: growth inhibition (at 1.2 µM): 38%; growth inhibition (at 3.7 µM): 97% (active); growth inhibition (at 11.0 µM): 98% (active); growth inhibition (at 33.0 µM): 97% (active); growth inhibition (at 100.0 µM): 98% (active)

Q: With `OC(c1ccc(F)cc1)(c1ccc(F)cc1)C1CC1` as the molecule, how does the growth inhibition (at 1.2 µM) read?
A: -25%

Q: What about the growth inhibition (at 3.7 µM) of the same molecule?
A: -25%

Q: What about the growth inhibition (at 11.0 µM) of the same molecule?
A: -5%

Q: And the growth inhibition (at 33.0 µM)?
A: -28%

Q: And the growth inhibition (at 100.0 µM)?
A: 87% (active)

Q: For `CCCCc1cc(O)ccc1O`, which growth inhibition (at 1.2 µM) is on record?
A: 0%

Q: And the growth inhibition (at 3.7 µM)?
A: -1%

Q: And the growth inhibition (at 11.0 µM)?
A: 1%

Q: And the growth inhibition (at 33.0 µM)?
A: 3%

Q: And the growth inhibition (at 100.0 µM)?
A: 6%
